# Source: PubChem BioAssay
# The list is not random: actives were taken first. Their share in the collection is about 2.2%.
# FBPA Giardia inh = blocks Giardia fructose-bisphosphate aldolase activity | 0.71% of 290,000 active | purified Giardia FBPA | Potency, µM (doses to about 59.6 µM), hits mostly inhibitors | AID 2451; active means well fitted inhibition curve with a large enough effect; inconclusive means small, poorly fitted or top-dose-only effect, or effect the other way; further: nearly all actives have a fitted effect of over 55% in size
# Target sequence (A8B2U2 whole entry, looked up): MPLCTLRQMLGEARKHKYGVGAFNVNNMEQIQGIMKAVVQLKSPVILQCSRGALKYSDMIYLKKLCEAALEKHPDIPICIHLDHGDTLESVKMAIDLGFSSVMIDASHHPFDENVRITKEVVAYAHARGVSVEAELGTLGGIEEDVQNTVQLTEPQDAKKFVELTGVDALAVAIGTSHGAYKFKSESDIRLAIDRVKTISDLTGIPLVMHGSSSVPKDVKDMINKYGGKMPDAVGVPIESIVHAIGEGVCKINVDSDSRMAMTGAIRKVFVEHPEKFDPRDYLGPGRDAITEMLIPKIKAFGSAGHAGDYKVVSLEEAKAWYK
#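 Giardia FBPA (40 nM reagent) was preincubated 10 min at RT with compound (up to 57.5 uM final), then substrate plus GAPDH/TPI/NAD/arsenate coupling system with diaphorase/resazurin was added; resorufin fluorescence (525/598 nm) was read after 20 min.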
# Vaccinia Venus = inhibitors of vaccinia virus (Venus reporter). Vaccinia virus Venus reporter expression, fluorescence. Potency, µM (series often up to 36.5 µM), actives largely listed as inhibitors. 0.46% of 330,000 active. AID 720580; calls by dose curve; tested in A549 cells; further: nearly all actives have a fitted effect of over 30% in size
# Vaccinia mCherry = vaccinia inhibition (mCherry reporter); Vaccinia virus mCherry reporter infection, fluorescence; Potency, µM (series often up to 36.5 µM), usual class: inhibitors; 0.63% of 310,000 active; AID 720579; calls by dose curve; tested in A549 cells; further: nearly all actives have a fitted effect of over 35% in size
# FMDV antiviral = foot and mouth disease virus antiviral activity | FMDV antiviral cell-based qHTS | Potency, µM (doses to about 57.9 µM), usual class: inhibitors | 1.2% of 410,000 active; calls by dose curve; tested in HEK293T cells; further: read-out not given here; nearly all actives have a fitted effect of over 45% in size
# Hits are given with their value; i = inactive; ? = inconclusive; nt = not tested or not shown; [ ] = remark or other dose.
SMILES,FBPA Giardia inh,Vaccinia Venus,Vaccinia mCherry,FMDV antiviral
Clc1ccc(Cn2cc3c(n2)-c2cc4ccccc4n2C3)cc1,nt,i,i,nt
Cc1cc(C(=O)NCC2CCC3(CCN(Cc4ccc(-c5ccccc5)cc4)CC3)O2)n(C)n1 (stereo not drawn),nt,i,i,?
CC(C)NC(=O)c1cn(C2CCC(NC(=O)C(C)(C)C)CC2)nn1 (stereo not drawn),nt,i,i,i
OC(c1cccnc1)c1ccc2c(c1)CN(Cc1cn(-c3ccccc3)nc1-c1ccccc1)CCO2 (stereo not drawn),nt,i,i,i
Nc1nc(F)nc2c1ncn2[C@@H]1O[C@H](CO)[C@@H](O)[C@H]1O,nt,1.12µM,1µM,?
COc1c(C)cccc1C(=O)Nc1ccc(N2CCN(C(=O)c3ccccc3C)CC2)cc1,nt,i,i,?
C=CCn1c(N2CCN(c3ccc(OC)cc3)CC2)nc2c1c(=O)n(C)c(=O)n2C,i,i,i,28µM
Nc1c(N=Nc2ccc(-c3ccc(N=Nc4cc(S(=O)(=O)O)c5ccccc5c4N)cc3)cc2)cc(S(=O)(=O)O)c2ccccc12,i,nt,nt,nt
COc1cc(/C=C2/SC(=O)N(CC(=O)N3CCCC3)C2=O)ccc1Oc1ccc([N+](=O)[O-])cn1,i,i,i,32µM
[N-]=[N+]=NC(c1ccccc1)C(NC(=O)c1cc(C(F)(F)F)cc(C(F)(F)F)c1)c1ccccc1 (stereo not drawn),nt,i,i,25.1µM
O=C(CSc1ccccc1Cl)N1CCC(c2nc3ccccc3s2)CC1,i,?,nt,35.5µM
COC(=O)c1cc2c(n1S(=O)(=O)c1ccc(C)cc1)C(=O)C(=O)c1[nH]cc(C(=O)OCc3ccccc3)c1-2,nt,2.5µM,2.2µM,11µM
COc1cccc(CNC(=O)c2c(OC)cc(=O)n3c2CCN(C(=O)c2cc(C)ccc2C)CC3)c1,nt,i,i,i
CCN(CC)c1ccc(/C=N/NC(=O)c2nnn(-c3nonc3N)c2C(C)C)c(O)c1,nt,?,2.5µM,i
Cc1ccc(-c2csc(NC(=O)C3=NN(c4ccccc4)C(=O)CC3)n2)cc1,i,i,i,28.2µM
N#Cc1ccc(NC(=O)Nc2ccc(Cl)cc2)cc1,i,11µM,?,?
c1ccc(CCNc2ccnc3cc4ccccc4cc23)cc1,?,?,?,14.1µM
CO[C@H]1[C@H](NC(=O)c2ccco2)c2ccccc2C12CCN(Cc1cnn(-c3ccccc3)c1)CC2,nt,i,i,i
O=C(CSc1nc2ccc(Cl)cc2[nH]1)NC1CCCc2ccccc21 (stereo not drawn),?,i,i,28.2µM
Cc1ccccc1OCC(=O)Nc1ccc2nc(SCC(=O)N3CCOCC3)sc2c1,nt,i,i,28.2µM
CC(=O)N1CCN(CC(=O)Nc2ccccc2Sc2ccc(Cl)cc2)CC1,i,i,i,?
CCc1ccc2[nH]c(=O)c(CN(Cc3cccs3)Cc3nnnn3Cc3ccccc3)cc2c1,nt,i,i,nt
O=C(NCCCn1ccnc1)c1nn2c(C(F)(F)F)cc(-c3ccc(Br)cc3)nc2c1Cl,i,?,?,35.5µM
Cc1ccc(OCCCSc2nc(-c3ccc(C(C)(C)C)cc3)nc3cc(=O)[nH]n23)cc1C,nt,i,i,i
CN(C(=O)CSc1nc2ccc(NC(=O)c3ccccc3F)cc2s1)c1ccccc1,nt,?,i,39.8µM
SMILES,FBPA Giardia inh,Vaccinia Venus,Vaccinia mCherry,FMDV antiviral
CCc1cc(C(=O)N/N=C/c2ccc(O)cc2O)c2ccccc2n1,nt,i,1.12µM,i
NOCc1ccccc1,i,nt,nt,nt
CCC1C(=O)NCCN1Cc1ccc2c(c1)CN(Cc1cc(OC)c3c(c1)OCO3)CCO2 (stereo not drawn),nt,i,i,?
COC(=O)C1C(=O)C(C(=O)/C=C/c2ccccc2)C(=O)CC1(C)C (stereo not drawn),i,?,11.2µM,?
Cc1c(C(=O)N(C)C2CCOC2)sc2ncnc(NCC3(c4ccccc4)CCOCC3)c12 (stereo not drawn),nt,i,i,i
CC(/C=N/n1c(-c2ccc(Cl)cc2)n[nH]c1=S)=C\c1ccco1,i,i,i,i
COCCCn1c(C(=O)Nc2ccc3c(c2)OCO3)cc2c(=O)n3cccc(C)c3nc21,nt,5.01µM,?,?
COc1ccc(N2C(=O)/C(=C/c3ccc(C)o3)C(=O)NC2=S)c(OC)c1,i,nt,nt,20µM
O=C(Nc1ccc(Cl)cc1)Nc1ccc(Cl)c(Cl)c1,nt,11µM,13µM,i
CC(C)[C@H]1COCCS(=O)(=O)N1Cc1ccc(Cl)cc1,i,?,25.1µM,i
COc1ccc(C(=O)CC(c2ccc(OC)c(OC)c2)c2c(O)c3ccccc3oc2=O)cc1OC (stereo not drawn),nt,i,i,i
CNc1cc(C(=O)O)nc2ccccc12,nt,i,i,nt
CCCCN1C(=O)c2[nH]nc(-c3ccccc3O)c2C1c1ccc(OCc2ccccc2)cc1 (stereo not drawn),nt,i,i,i
COc1cc(=O)n2c(c1C(=O)NC(C)c1ccco1)CCN(C(=O)c1ccc(F)cc1Cl)CC2 (stereo not drawn),nt,i,i,i
CCN(CC(=O)Nc1cc(Cl)ccc1C)C(=O)C1CCN(c2ncnc3sc(C)c(C)c23)CC1,nt,?,11.2µM,17.8µM
COC(=O)c1c(C)nc(C)c(C(=O)OC)c1-c1ccccc1[N+](=O)[O-],i,nt,nt,nt
Cc1cc(C(=O)COc2cccnc2[N+](=O)[O-])c(C)n1Cc1cccs1,i,i,?,7.9µM
Nc1nc(NCc2ccccc2Cl)c2[nH]cnc2n1,nt,i,i,nt
CC(=O)c1ccc(N2CCN(C(=O)Nc3ccc(C(C)C)cc3)CC2)cc1,i,i,?,14.1µM
CCc1c(C)nc2c(-c3ccccc3)c(C)[nH]n2c1=O,?,i,?,?
COc1ccc(OC)c(S(=O)(=O)NCCc2sc(-c3ccc(C)cc3)nc2C)c1,nt,i,i,i
Cn1cnc([N+](=O)[O-])c1S(=O)(=O)Oc1cccc2ccccc12,nt,i,?,22.4µM
COc1cc(-c2cnc3ccccc3c2)cc2c1OCCN(C(=O)CCC(=O)c1ccc(F)cc1)C2,nt,i,i,i
CN(c1ccc(/C=C/c2ccccc2)cc1)P1(=O)NCCCO1 (stereo not drawn),nt,i,i,nt
O=C(COc1ccccc1C(=O)Nc1ccccc1F)Nc1ccc(Br)cc1,nt,i,i,nt
SMILES,FBPA Giardia inh,Vaccinia Venus,Vaccinia mCherry,FMDV antiviral
CC1(C)N=C(N)N=C(N)N1c1ccc(OCC(=O)Nc2ccccc2)c(Cl)c1,nt,?,3.98µM,i
[O-][n+]1cccc2c(Br)cc(Br)c(O)c21,?,i,i,i
O=C(NCCc1ccccn1)c1cc(-c2ccc(Cl)c(Cl)c2Cl)nc2ccccc12,i,?,?,39.8µM
C#CCOCCOCCOCCNc1nc(N2CCN(C(=O)CCCCCCCCCCNC(=O)[C@H]([C@@H](C)CC)n3cc(CCCCN=C(N)N)nn3)CC2)nc(N2CCN(C(=O)CCCCCCCCCCNC(=O)[C@H](CCCCN)n3cc(C)nn3)CC2)n1,nt,7.08µM,?,35.5µM
CCCCNc1c(-c2cccc(-c3ccc(OC)cc3)c2)nc2cc(C)ccn12,nt,?,?,25.1µM
NC(=O)C1CCN(C2=C(Cl)C(=O)c3ccccc3C2=O)CC1,?,nt,nt,22µM
CC(=O)CCSc1nnc(-c2cccc(S(=O)(=O)N3CCOCC3)c2)o1,nt,i,i,i
O=C(O)c1cccc(S(=O)(=O)Nc2ccc([N+](=O)[O-])cc2O)c1,i,nt,nt,i
S=C(Nc1ccccc1)N1CCCCCC1,i,i,i,i
Cc1[nH]c2ccccc2c(=O)c1C(=O)/C=C/c1ccccc1,i,?,3.16µM,12.6µM
O=C1C=C(Nc2ccccc2C(=O)O)c2ccccc2C1=O,1.58µM,nt,nt,i
CN(C)C(=O)CSc1nnc(-c2cc(-c3cccs3)nc3ccccc23)o1,i,5µM,nt,i
Cc1nn(Cc2ccc(Cl)cc2)c(C)c1NC(=O)c1noc2c1CCc1ccccc1-2,i,?,?,39.8µM
OCCN1CCN(Cc2ccc3c(c2)CN(Cc2cnc(-c4ccccc4)s2)CCO3)CC1,nt,i,i,i
COCCn1c(N2CCN(c3ccc(OC)cc3)CC2)nc2c1c(=O)n(C)c(=O)n2C,i,nt,nt,i
Cc1cc(O)c(C(=O)/C=C/c2ccccc2)c(=O)o1,i,i,i,11.2µM
c1cnc2c(c1)ccc1cccnc12,20µM,?,3.5µM,i
